# Laboratory results: PubChem BioAssay (Tox21)
# Records with an inconclusive call do not appear. Entries that show only a call come without a potency. Active and inactive are the calls of the source. Calls follow the shape of the dose curve; as a rule, active = well fitted cell-killing curve with a large enough effect in the repeat runs; inconclusive = weak or mixed curves, or effect the other way; inactive = no such curve, though single readings can be large or run the other way.
# Experiment: qHTS assay for small molecule activators of the heat shock response signaling pathway - cell viability counter screen (AID 743209); also: nearly all actives have a fitted effect of over 50% in size
# Settings: HSE-bla HeLa viability, CellTiter-Glo luminescence, 5 h; series mostly up to 62.6 µM
# In short: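 CellSensor HSE-bla HeLa cells, plated overnight at 37 C/5% CO2, were exposed to compounds in DMSO for 5 h at 37 C. Viability was then read in the same wells by CellTiter-Glo luminescence after 30 min at room temperature.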
# Potency is read from the fitted curve at half-maximal effect.
row,Structure (SMILES),Potency
1,CC1(C)CCC(Cc2ccc(Cl)cc2)C1(O)Cn1cncn1 (configuration not stated),inactive
2,CCOP(=O)(OCC)SCCSCC,inactive
3,CCCCCCCCCCOC(=O)c1ccccc1C(=O)OCCCCCCCCCC,inactive
4,CCC(COC(=O)c1cc(OC)c(OC)c(OC)c1)(c1ccccc1)N(C)C (configuration not stated),inactive
5,Cc1cc(=O)[nH]o1,inactive
6,C=CC(C)=O,inactive
7,Clc1cc(C(Cl)(Cl)Cl)cnc1Cl,49 µM (active)
8,CCOP(=O)(OCC)O/C(=C/Cl)c1ccc(Cl)cc1Cl,inactive
9,BrCCCCBr,inactive
10,C=CC(=O)OC(C)(C)C,inactive
11,CC(O)(CS(=O)(=O)c1ccc(F)cc1)C(=O)Nc1ccc(C#N)c(C(F)(F)F)c1 (configuration not stated),inactive
12,COc1c(C(C)(C)C)cc([N+](=O)[O-])c(C)c1[N+](=O)[O-],inactive
13,Clc1ccc(C2(Cn3cncn3)CC(Br)CO2)c(Cl)c1 (configuration not stated),inactive
14,O=C(NCc1cccnc1)Nc1ccc([N+](=O)[O-])cc1,inactive
15,CCn1cc[n+](C)c1,inactive
16,CCOP(=S)(Oc1ccc([N+](=O)[O-])cc1)c1ccccc1 (configuration not stated),inactive

row,Structure (SMILES),Potency
1,Cl/C=C\C[N+]12CN3CN(CN(C3)C1)C2,inactive
2,Cc1c(F)c(F)c(COC(=O)C2C(/C=C(\Cl)C(F)(F)F)C2(C)C)c(F)c1F (configuration not stated),inactive
3,O=C(CBr)OCc1ccccc1,inactive
4,O=C(OC1CCCCC1)c1ccccc1C(=O)OC1CCCCC1,inactive
5,COP(=O)(OC)O/C(=C/Cl)c1cc(Cl)c(Cl)cc1Cl,inactive
6,N#Cc1ccc(Cl)cc1,inactive
7,ClCCCCBr,inactive
8,CCOP(=S)(OCC)Oc1cc(Cl)c(Br)cc1Cl,inactive
9,O=C(O)C(F)(F)C(F)(F)C(F)(F)C(F)(F)C(F)(F)C(F)(F)C(F)(F)C(F)(F)C(F)(F)F,inactive
10,O=C(O)CC(Cl)C(=O)O (configuration not stated),inactive
11,C(=NC1CCCCC1)=NC1CCCCC1,inactive
12,CCOP(=S)(OCC)Oc1nc(Cl)c(Cl)cc1Cl,inactive
13,NC(=O)C(Cl)(Cl)Cl,inactive
14,COP(=S)(OC)Oc1cc(Cl)c(I)cc1Cl,inactive
15,COP(=S)(Oc1cc(Cl)c(Br)cc1Cl)c1ccccc1 (configuration not stated),inactive
16,CCCN(CCC)c1c([N+](=O)[O-])cc(S(C)(=O)=O)cc1[N+](=O)[O-],inactive
